Source: the supplement of paper PMC10127200
Counter-ions that a name gives are not always drawn.

Key:
Assay in all cases: Euclidean distance of Cell Painting phenotypic profile (signed KS, 77 features) to DMSO centroid (dimensionless distance); 5 or 10 uM (library dependent); higher = stronger phenotypic change vs DMSO (phenoactivity)
Settings in all cases: 48 h
786-O = test system: 786-O
Method in brief: (§1)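 Phenoactivity is computed as Euclidean distance to the median vehicle profile. The profiles, drawn from 77 Harmony features scored as signed Kolmogorov-Smirnov statistics versus same-plate vehicle wells, were corrected for plate position, correlation-weighted and replicate-averaged at the top dose. Stained cells were imaged confocally at 20X (9 fields/well) after 48 h with library compounds at 10 or 5 uM, 0.1% DMSO final, in five cancer lines and a healthy fibroblast line.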

A549 = test system: A549
Method in brief: as §1

DU145 = test system: DU145
Method in brief: as §1

FB = test system: FB
Method in brief: as §1

HEPG2 = test system: HEPG2
Method in brief: as §1

OVCAR4 = test system: OVCAR4
Method in brief: as §1

CSc1ccc2c(c1)N(CCC1CCCCN1C)c1ccccc1S2 (stereo unspecified) [Thioridazine hydrochloride]
Euclidean distance (786-O): 2.83
Euclidean distance (A549): 2.98
Euclidean distance (DU145): 2.37
Euclidean distance (FB): 3.14
Euclidean distance (HEPG2): 3.33
Euclidean distance (OVCAR4): 2.62

C[S+](CC[C@H](N)C(=O)[O-])C[C@H]1O[C@@H](n2cnc3c(N)ncnc32)[C@H](O)[C@@H]1O (stereo partly specified) [Ademetionine]
Euclidean distance (786-O): 0.708
Euclidean distance (A549): 1.02
Euclidean distance (DU145): 0.772
Euclidean distance (FB): 0.885
Euclidean distance (HEPG2): 0.304
Euclidean distance (OVCAR4): 0.658

CCc1cccc(CC)c1NC(=O)N1Cc2[nH]nc(NC(=O)c3ccc(N4CCN(C)CC4)cc3)c2C1
Euclidean distance (786-O): 2.54
Euclidean distance (A549): 2.75
Euclidean distance (DU145): 2.46
Euclidean distance (FB): 3.44
Euclidean distance (HEPG2): 2.47
Euclidean distance (OVCAR4): 2.78

CCC1(O)C(=O)OCc2c1cc1n(c2=O)Cc2c-1nc1ccccc1c2CCNC(C)C (stereo unspecified) [Belotecan (CKD-602) hydrochloride]
Euclidean distance (786-O): 4.55
Euclidean distance (A549): 3.8
Euclidean distance (DU145): 3.52
Euclidean distance (FB): 3.19
Euclidean distance (HEPG2): 3.12
Euclidean distance (OVCAR4): 3.62

N=C(N)NC(=N)N1CCOCC1 [Moroxydine HCl]
Euclidean distance (786-O): 1.5
Euclidean distance (A549): 0.937
Euclidean distance (DU145): 1.25
Euclidean distance (FB): 0.666
Euclidean distance (HEPG2): 0.422
Euclidean distance (OVCAR4): 1.22

CCCNC(C)C(=O)Nc1ccccc1C (stereo unspecified) [Prilocaine hydrochloride]
Euclidean distance (786-O): 0.697
Euclidean distance (A549): 0.662
Euclidean distance (DU145): 0.635
Euclidean distance (FB): 0.843
Euclidean distance (HEPG2): 0.473
Euclidean distance (OVCAR4): 0.791

C[C@]12CC[C@@H]3c4ccc(OS(=O)(=O)O)cc4CC[C@H]3[C@@H]1CCC2=O [Estropipate]
Euclidean distance (786-O): 0.946
Euclidean distance (A549): 0.41
Euclidean distance (DU145): 0.686
Euclidean distance (FB): 0.891
Euclidean distance (HEPG2): 0.623
Euclidean distance (OVCAR4): 1.17

Nc1nc2c(ncn2COC(CO)CO)c(=O)[nH]1 [Ganciclovir]
Euclidean distance (786-O): 1.56
Euclidean distance (A549): 0.816
Euclidean distance (DU145): 0.888
Euclidean distance (FB): 1.25
Euclidean distance (HEPG2): 0.883
Euclidean distance (OVCAR4): 3.37

CN1C(=O)/C(=C2/C(=O)Nc3ccccc32)c2ccccc21 [Meisoindigo]
Euclidean distance (786-O): 1.94
Euclidean distance (A549): 2.33
Euclidean distance (DU145): 0.82
Euclidean distance (FB): 2.24
Euclidean distance (HEPG2): 1.8
Euclidean distance (OVCAR4): 1.35

COc1cc2ncnc(Oc3cccc(NC(=O)Nc4cc(C(C)(C)C(F)(F)F)on4)c3)c2cc1OC
Euclidean distance (786-O): 0.889
Euclidean distance (A549): 2.41
Euclidean distance (DU145): 1.19
Euclidean distance (FB): 1.02
Euclidean distance (HEPG2): 0.923
Euclidean distance (OVCAR4): 1.88

COc1ccc(C(C)=O)c(O)c1 [Paeonol]
Euclidean distance (786-O): 1.07
Euclidean distance (A549): 0.755
Euclidean distance (DU145): 0.885
Euclidean distance (FB): 0.979
Euclidean distance (HEPG2): 0.302
Euclidean distance (OVCAR4): 1.58
